Shown are actives, neighbours in structure and some others; about 7.9% of the full set was active somewhere.
KB-3-1 cytotox – qHTS assay for MDR1-selective chemotherapeutics: Primary screen using the parental adenocarcinoma cell KB-3-1. KB-3-1 viability, CellTiter-Glo ATP luminescence, 72 h. Potency, µM (doses to about 46.1 µM), usual class: cytotoxic. 1.4% of 400,000 active; note: % is set by controls: 0 for no effect and ±100 for the full control effect; nearly all actives have a fitted effect of over 60% in size
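KB-3-1 cells, DMEM (no phenol red) + 10% FBS; compound by pin transfer, 72 h, 37 °C. Readout: CellTiter-Glo luminescence after 10 min. Data normalized, curve-fitted.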
KB-V1 MDR tox – qHTS assay for MDR1-selective chemotherapeutics: Primary screen using the drug-selected MDR subline cells KB-V1 | KB-V1 MDR cells viability, CellTiter-Glo, 72 h | Potency, µM (highest dose often 46.1 µM), most hits filed as cytotoxic | 3.4% of 400,000 active | AID 1347076, 2019; note: % is set by controls: 0 for no effect and ±100 for the full control effect; nearly all actives have a fitted effect of over 60% in size
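Potencies derive from concentration-effect curves fitted to normalized luminescence (CellTiter-Glo) of KB-V1 cells treated for 72 h at 37 degrees C in phenol-red-free DMEM containing 10% FBS.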
HT1080-NT tox – qHTS for induction of synthetic lethality in tumor cells producing 2HG: qHTS for the HT-1080-NT fibrosarcoma cell line; HT-1080-NT fibrosarcoma viability, CellTiter-Glo ATP luminescence, 48 h; Potency, µM (top dose mostly 46.1 µM), inactives show at the highest dose activity, negative = less viability, most hits filed as cytotoxic; 1.6% of 360,000 active;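 note: NT is the 2HG producing partner of a matched IDH1 knockdown line; 0% = DMSO-treated cells and -100% = media-only wells without cells; nearly all actives have a fitted effect of over 55% in size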
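Fibrosarcoma NT cells, 750 per well in 5% FBS RPMI, were exposed to compound for 48 hours. Viability: CellTiter-Glo luminescence.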
HT1080 IDH1KD tx – qHTS for induction of synthetic lethality in tumor cells producing 2HG: qHTS for the HT-1080-IDH1KD cell line | AID 686971, 2013 | HT-1080 IDH1 knockdown viability, ATP luminescence, 48 h | Potency, µM (doses to about 46.1 µM), for inactives: at the top dose activity, negative = toxicity, most hits filed as cytotoxic | 2% of 360,000 active;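 note: 0% = DMSO wells and -100% = cell-free medium wells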
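Viability of IDH1-knockdown HT-1080 fibrosarcoma cells was assessed by CellTiter-Glo after 48 h at 37 °C with titrated compound; concentration-effect curves were classified by fit quality and response size.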
MCF10A rerep – A quantitative high throughput screen for small molecules that induce DNA re-replication in MCF 10a normal breast cells; MCF 10A DNA re-replication, Hoechst nuclear intensity, 48 h; Potency, µM (top dose mostly 46.1 µM), inactives show top-dose activity, positive = re-replication, hits mostly activators; 2.9% of 350,000 active; AID 624296, 2012; note: % of control where 0% means no effect; nearly all actives have a fitted effect of over 50% in size
SW480 rereplic – A quantitative high throughput screen for small molecules that induce DNA re-replication in SW480 colon adenocarcinoma cells; SW480 DNA re-replication, Hoechst DNA content imaging, 48 h; Potency, µM (doses to about 46.1 µM), without a hit: top-dose re-replication activation, hits mostly activators; 1.8% of 340,000 active; note: % of control where 0% means no effect; nearly all actives have a fitted effect of over 55% in size
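Cells (250 per well) received 23 nL compound or DMSO by pin tool and were kept 48 hr at 37 C, 5% CO2. Nuclei were then stained with Hoechst for 40 min and scanned for DNA content.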
An asterisk follows results filed as active; i = inactive; ? = inconclusive; / = no result given; ! = not confirmed by another sample; [ ] = another dose, or the depositor's remark. Calls come from the whole dose curve; as a rule, active = well fitted curve in the direction sought with a large enough effect; inconclusive = small, poorly fitted or top-dose-only effect, or another doubt; inactive = no such curve, though single readings can be large; an effect the other way counts as inactive or inconclusive. Potency is the fitted concentration of half-maximal effect.

SMILES	KB-3-1 cytotox	KB-V1 MDR tox	HT1080-NT tox	HT1080 IDH1KD tx	MCF10A rerep	SW480 rereplic
CCN(Cc1ccc2c(c1)OCCO2)S(=O)(=O)c1ccc(NC(C)=O)cc1	i	?	-5.5%[9.24 µM]	-1.3%	10.7%	20.8%
CCN(CC)c1ccc(/C=C2/SC(=O)N(C(C)C)C2=O)o1	?	i	13µM*	?	?	5.17µM*
COc1ccc(Nc2cc(C)c3cc(NC(=O)c4ccccc4Cl)ccc3n2)cc1	i	18.4µM*	/	/	/	/
Cc1ccc(Cl)c(Nc2ccccc2C(=O)O)c1Cl	i	i	?	?	26.6µM*!	-8.7%
CCc1ccc(/C=C/C(=O)C2C(=O)c3ccccc3C2=O)cc1	i	i	?	?	?	?
Cc1ccc(C(=O)Nc2nc3ccccc3c(=O)s2)cc1	i	i	?	7.94µM*	0.4%	-4.0%
CCOc1cc2c3c(c1)C(C)CC(C)(C)N3C(=O)C2=O (stereo not given)	i	14.6µM*	4.9%	3.3%	?	?
CCSc1nnc(-c2c[nH]c3ccccc23)o1	i	i	-19.4%	-0.2%	-0.8%	-6.5%
CCCCOc1ccc(-c2cc3c(=O)n(CC(=O)Nc4ccc(Cl)cc4Cl)ccn3n2)cc1	i	i	/	/	/	/
CC(=O)N1CCC(CCCC2CCN(C(C)=O)CC2)CC1	i	i	?	15.8%	18.9%	-5.3%
Cc1cccc(C)c1Nc1nnc(SC/C(O)=C(\C#N)c2nc3ccccc3[nH]2)s1	i	i	-2.2%	-2.5%	?	?
Cc1ccc2c(c1)N(Cc1cccc(F)c1)C(=O)C(C)O2 (stereo not given)	i	i	1.5%	0.7%	8.5%	3.2%
COc1ccc(-c2cn(-c3ccc(OC)cc3)c3[n+]2-c2ccccc2CC3)cc1	3.66µM*	i	25.9µM*	?	0.2%	-2.8%
Cc1ccc(C(=O)Nc2ccc3nc(N4CCCCC4)cc(C)c3c2)cc1F	i	i	/	/	/	/
CCN(CC(=O)Nc1ccc2c(c1)OCCO2)C(=O)CN1C(=O)NC(C)(c2ccc(C)cc2)C1=O (stereo not given)	i	i	-1.4%	-10.1%	6.2%	2.4%
COC(=O)c1c(NC(=O)c2ccccc2)sc(C(N)=O)c1C	?	i	-22.4%	?	2.8%	4.0%
CC(/C=N/NC(=O)c1ccccc1C)=C\c1ccccc1	i	i	-5.7%	18.3%	-4.0%	22.0%
Cc1c(CCCN)c2ccccc2n1Cc1ccccc1	i	?	?	20.6µM*	?	?
Cc1ccc(C)c(NC(=O)CN(C)C(=O)c2ccc(-c3cccc(C(F)(F)F)c3)o2)c1	i	18.4µM*	-3.4%	5.1%	19.7%	-3.3%
Cc1ccc(NC(=O)CNc2cccc(S(=O)(=O)N3CCOCC3)c2)cc1F	i	i	-2.4%	-16.4%	23.8%	-0.8%
Cc1[nH]c2ccccc2c1/C=N/Nc1ccc([N+](=O)[O-])cc1	i	i	9.2µM*	?	11.2%	-5.4%
Cc1ccc(C(=O)C(C)OC(=O)c2cc3cc([N+](=O)[O-])ccc3oc2=O)cc1 (stereo not given)	i	i	-15.4%	11.2µM*	-5.8%	0.3%
CCCCN(C(=O)CCCc1nc2ccccc2c(=O)[nH]1)c1c(N)n(CCCC)c(=O)[nH]c1=O	?	i	8.3%	2.7%	-2.2%	-0.6%
CCCCCCOc1ccc(/C(C)=N/NC2=NCCN2)cc1[N+](=O)[O-]	i	i	-23.5%	-11.2%	?	-103.6%
COc1cc(C(=O)NCCC(=O)NCc2c(F)cc(F)cc2F)cc(OC)c1OC	i	i	4.6%	0.5%	10.0%	-20.4%
SMILES	KB-3-1 cytotox	KB-V1 MDR tox	HT1080-NT tox	HT1080 IDH1KD tx	MCF10A rerep	SW480 rereplic
CCN1CCN(c2cc(C)c3cc(NC(=S)N4CCCC(C)C4)ccc3n2)CC1 (stereo not given)	?	?	?	16.4µM*	4.8%	?
O=C(CNS(=O)(=O)c1ccccc1)OCC(=O)c1ccc(Br)cc1	i	i	-2.3%	2.0%	-12.8%	-6.9%
O=C(CN1CCC(n2nnc3cc(F)ccc32)CC1)N1CCc2ccccc2C1	i	?	-30.0%	?	5.17µM*	?
COC(=O)Cc1[nH]n(-c2nc3ccccc3s2)c(=O)c1C(C)=O	i	i	-25.5%	-18.7%	-5.0%	-12.0%
COC(=O)C1SCCN1S(=O)(=O)c1ccc(Cl)cc1 (stereo not given)	i	i	1.8%	6.6%	-0.8%	-1.0%
Cc1cc(OCC(=O)OC(C)C(=O)NC2CC2)c(C(C)C)cc1Cl (stereo not given)	i	?	1.1%	0.7%	/	/
CC(OC(=O)c1ccccc1NS(=O)(=O)c1cccc(N)c1)C(=O)N(C)Cc1ccccc1 (stereo not given)	?	3.66µM*	4.2%	3.3%	-21.0%	1.0%
O=C(Cn1ncc(Cl)c(Cl)c1=O)N1CCN(Cc2ccccc2)CC1	?	i	?	?	4.11µM*	14.7%
Cn1cnc([N+](=O)[O-])c1S(=O)(=O)c1ccc(Cl)cc1	i	i	9.2µM*	6.51µM*	9.2µM*	?
COC(=O)/C=C/c1ccsc1NC(C)=O	i	i	20.5%	19.0%	1.2%	9.2µM*

Screening results deposited in PubChem BioAssay by National Center for Advancing Translational Sciences (NCATS).
